Laboratory results taken from PubChem BioAssay (NCI).
About 83,000 compounds went through this panel and 20% of them were active in at least one assay; those are over-represented in the sample as a whole.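 Each cell line was grown in a 96-well plate and treated with one concentration of compound for 48 hours. Values below 10 were considered active.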 Values without a mark were called inactive. Active and inactive are the calls of the source.

What was measured:
Assay in all cases: NCI-60 one-dose screen, 48 h (100 = growth as untreated, 0 = no growth, -100 = all killed)
Conditions in all cases: 10 µM unless noted
[1] = system: SK-MEL-2 melanoma
[2] = system: EKVX NSCLC
[3] = system: SN12C renal
[4] = system: UO-31 renal
[5] = system: TK-10 renal
[6] = system: ACHN renal
[7] = system: CAKI-1 renal
[8] = system: A498 renal
[9] = system: CCRF-CEM leukemia
[10] = system: SR leukemia
[11] = system: RPMI-8226 leukemia
[12] = system: OVCAR-8 ovarian
[13] = system: OVCAR-5 ovarian
[14] = system: OVCAR-4 ovarian
[15] = system: SK-OV-3 ovarian
[16] = system: IGROV1 ovarian
[17] = system: OVCAR-3 ovarian
[18] = system: HS 578T breast
[19] = system: NCI/ADR-RES ovarian

SMILES	growth [1]	growth [2]	growth [3]	growth [4]	growth [5]	growth [6]	growth [7]	growth [8]	growth [9]	growth [10]	growth [11]	growth [12]	growth [13]	growth [14]	growth [15]	growth [16]	growth [17]	growth [18]	growth [19]
Cc1nn(-c2ccccc2)c2nc3c(c(-c4ccc(Cl)cc4)c12)CNC1(CCSCC1)N3	134%	94%	108%	94.9%	107%	103%	95.4%	89.1%	118%	96.8%	109%	105%	98.2%	98.9%	98.9%	99.1%	104%	99.8%	97.3%
Cc1cc(NCc2cc(Nc3ccnc4cc(Cl)ccc34)ccc2F)nc(N2CCCC2)n1	93.5%	17.3%	35.8%	-50.9% (active)	-35.8% (active)	-69.2% (active)	71.5%	59.2%	-22.5% (active)	-23.9% (active)	-24.2% (active)	2.5% (active)	6.27% (active)	-0.25% (active)	51.1%	-2.2% (active)	-73.6% (active)	56.8%	12.7%
NC(=O)c1ccc[n+](Cc2ccc(Cl)cc2Cl)c1	95.7%	107%	101%	99.8%	88.4%	109%	107%	99.8%	97.4%	7.84% (active)	93%	99.5%	96.9%	109%	97.2%	105%	109%	99.4%	111%
O=[N+]([O-])c1ccc(Sc2cccc[n+]2[O-])c2nonc12	92.9%	98.2%	93.6%	49.1%	133%	95.4%	102%	113%	-18.8% (active)	1.31% (active)	-12.2% (active)	82.5%	120%	40.9%	108%	6.59% (active)	-8.18% (active)	24.8%	84.8%
O=C(NCCNc1cc(-c2cn(-c3ccccc3)nc2-c2cccc(O)c2)ccn1)Nc1ccccc1	86.4%	71.4%	77.4%	58.6%	124%	88.5%	80.1%	80.8%	79.3%	2.22% (active)	60.1%	74.3%	92.4%	70.1%	65.1%	67%	82.3%	50.5%	75.4%
Cc1cc(Cl)nc(NCc2cc(Nc3ccnc4cc(Cl)ccc34)ccc2F)n1	77.1%	68.1%	52.8%	44%	67.1%	76.1%	75.3%	63.3%	28.9%	-7.84% (active)	33.1%	50.6%	107%	9.24% (active)	85.1%	64.7%	53.4%	66.7%	50.3%
COC(=O)[C@]12CC[C@@H](C)[C@H](C)[C@@H]1C1=CC[C@@H]3[C@@]4(C)C(C=O)=C[C@@](C)(COS(C)(=O)=O)C4[C@H](O)C[C@@]3(C)[C@]1(C)CC2 (some centres not stated)	-60.7% (active)	-22.4% (active)	-40.8% (active)	-96.6% (active)	-73.5% (active)	-93.2% (active)	-15.6% (active)	-38.5% (active)	-33.8% (active)	-33.3% (active)	-10.7% (active)	-50.1% (active)	-38.3% (active)	-52.8% (active)	-35.2% (active)	-13.4% (active)	-88.7% (active)	-30.6% (active)	-1.9% (active)
CCC(CO)Nc1nc2ccc(Cl)cc2c2ccccc12 (configuration not stated)	84.1%	47.9%	71.1%	39.5%	54.3%	73.9%	40.9%	-19% (active)	56.5%	26.9%	66.6%	75.1%	66.9%	71.3%	70.7%	58.1%	62.8%	29.5%	62.4%
